BCLXL inh: inhibitors of human Bcl-xL, primary screen, biochemical, fluorescence polarization, HTS; Bcl-2-like protein 1 (Homo sapiens), Q07817; GST-Bcl-xL / FITC-Bim BH3 peptide fluorescence polarization; inhibition, % at 10.9 µM; 0.7% of 320,000 active; AID 2129, 2009;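 active = inhibition above the mean of all tested compounds plus 3 SD, cutoff set per campaign, cut at about 30% in these data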;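 also: 0% = DMSO wells and 100% = unlabeled Bim-BH3 peptide competitor; inhibitors lower millipolarization by displacing the labeled peptide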
E coli Lon inh: inhibitors of E. coli Lon protease, primary screen, biochemical, fluorescence polarization | P0A9M0 | purified E. coli Lon protease | inhibition, % at 7.94 µM | 0.42% of 360,000 active | AID 602123, 2011; in the data active = inhibition above about 13%, passing the limit was not always enough;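 also: 0% = enzyme with probe and DMSO and 100% = no enzyme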
Target sequence (P0A9M0 whole entry, looked up): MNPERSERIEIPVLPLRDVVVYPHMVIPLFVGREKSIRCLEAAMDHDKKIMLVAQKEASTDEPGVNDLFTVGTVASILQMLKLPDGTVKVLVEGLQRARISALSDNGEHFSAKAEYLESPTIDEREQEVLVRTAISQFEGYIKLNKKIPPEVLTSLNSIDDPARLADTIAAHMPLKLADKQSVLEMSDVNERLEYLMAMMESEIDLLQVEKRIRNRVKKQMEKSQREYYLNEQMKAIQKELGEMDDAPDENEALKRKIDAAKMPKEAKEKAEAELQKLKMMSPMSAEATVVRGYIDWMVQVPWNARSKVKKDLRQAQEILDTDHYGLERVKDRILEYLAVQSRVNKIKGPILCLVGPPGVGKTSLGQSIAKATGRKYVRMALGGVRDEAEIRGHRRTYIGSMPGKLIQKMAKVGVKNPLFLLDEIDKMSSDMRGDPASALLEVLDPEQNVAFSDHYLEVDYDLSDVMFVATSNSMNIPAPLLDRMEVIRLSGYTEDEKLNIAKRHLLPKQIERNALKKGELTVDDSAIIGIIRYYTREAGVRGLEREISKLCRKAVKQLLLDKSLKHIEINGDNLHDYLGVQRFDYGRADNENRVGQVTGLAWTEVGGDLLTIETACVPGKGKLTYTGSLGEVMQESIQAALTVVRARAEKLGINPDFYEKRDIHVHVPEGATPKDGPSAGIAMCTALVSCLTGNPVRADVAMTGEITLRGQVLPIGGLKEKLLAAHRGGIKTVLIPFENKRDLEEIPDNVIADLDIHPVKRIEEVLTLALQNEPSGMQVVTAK
EBV gp42 inh: Epstein-Barr virus gp42 inhibitors, primary screen, biochemical, uHTS, fluorescence polarization; Glycoprotein 42 (Epstein-Barr virus (strain AG876)), Q1HVG2; Fluorescence polarization binding assay, mP read-out; inhibition, % (tested at 21.74 µM); 0.42% of 220,000 active; AID 1085, 2008; in the data active = inhibition above about 50%
MEX-5 binding: MEX-5 zinc finger RNA-binding disruptors – biochemical, C. elegans, fluorescence polarization, MLPCN library, primary screen | activity score (negative = inhibition of binding), % at 10 µM | 0.38% of 300,000 active | MEX-5/FITC-TCR2 RNA binding; hits give low values;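 active = inhibition past about -25% in most replicates, and total fluorescence under double the plate's negative control median, limit read from the data; inconclusive = replicates evenly split on the limit, or fluorescence at least double controls; inactive = too little inhibition in most replicates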;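 also: 0% = DMSO and -100% = 5 µM competing unlabeled TCR2 RNA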
GLD-1 RNA inh: GLD-1/TGE RNA complex disruptors, primary screen, biochemical, fluorescence polarization; purified GLD-1 + fluorescein TGE RNA; inhibition, % at 5.96 µM; 0.44% of 320,000 active;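 active = percent inhibition above a per-plate cutoff, the plate mean of test compounds plus 3 SD, cut at about 30% in these data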;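 also: 0% = DMSO wells with GLD-1 and probe and 100% = wells lacking GLD-1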
An asterisk follows results filed as active; ? = inconclusive; nt = not tested or not shown; ! = not active in a repeat. Most compounds without a hit are left out; they make up all but 1.3% or so of the library.

SMILES	BCLXL inh	E coli Lon inh	EBV gp42 inh	MEX-5 binding	GLD-1 RNA inh
COc1cc2c3nnc(-c4ccc(F)cc4)c-3cn(Cc3ccc(F)cc3)c2cc1OC	72*	-24	-92	?	-11
CN1C=CC2=C(C#N)C(N)C(C#N)(C#N)[C@H](c3ccccc3)[C@H]2C1 (stereo partly specified)	81*	13	9	?	30
CCN1CCc2c(sc(N)c2C(N)=O)C1	61*	2	8	-21	23
Cc1ccc(S(=O)(=O)N2CCCCC2CCNC(=O)C(=O)NCc2ccccc2)cc1 (stereo unspecified)	5	-11	nt	1	1
Cc1ccc(C(=O)O)cc1N1C(=O)c2cccc3c([N+](=O)[O-])ccc(c23)C1=O	82*	14	nt	-24	50*
CC(C)N1CCc2c(sc(NC(=O)c3ccc4ccccc4c3)c2C(N)=O)C1	-62	-310	nt	-37*	-98
Cc1nnc(N2C(=O)C(O)=C(C(=O)c3ccco3)C2c2ccc(C(C)C)cc2)s1 (stereo unspecified)	40*	-5	72*	-27*	40*
COc1ccc(/C=C(\C#N)C(=O)OCC(=O)NCc2ccccc2)cc1	4	-6	-8	4	1
CCCCCNC(=O)Cn1c(=O)c2c(ncn2CC(C)C)n(Cc2ccccc2)c1=O	-3	1	nt	-1	3
CC1(C(=O)Nc2ccccc2F)CCN1C(=O)Cc1ccc(-c2ccccc2)cc1 (stereo unspecified)	nt	11	nt	nt	nt
CCCCCCc1ccc(N2C[C@H](C)[C@@H](CC(=O)NCc3ccccc3)C2=O)cc1	7	-4	nt	3	41*
COc1ccc(-c2ccc3c(c2)C2CC3CCN2S(=O)(=O)c2ccccc2C)cc1 (stereo unspecified)	nt	-2	nt	nt	nt
C=CCOC(=O)C(=O)/C=C/c1coc2ccccc2c1=O	52*	-11	-29	5	63*
COc1cc(/C=N/Nc2nc(=O)[nH]nc2C)cc([N+](=O)[O-])c1O	15	7	-3	-79*	5
CN1CCN(C2=C(Cl)C(=O)N(CCc3ccccc3)C2=O)CC1	51*	5	8	-1	30
Cc1ccc(N2C3=C(C(=O)CC(C)(C)C3)C(c3cn(C)nc3C)C3=C2CC(C)(C)CC3=O)cc1	93*	80*	nt	-7	88*
CCN(CC)CCNC(=O)c1ccc(NC(=O)c2ccc3c(c2)CCC3)cc1	48*	-5	nt	0	14
C=CCN1C(=O)[C@]2(c3ccccc31)C1CCCC=C1C(C#N)=C(N)C2(C#N)C#N (stereo partly specified)	-5	-6	-12	2	-1
N#Cc1nc(Cc2cccc3ccccc23)oc1N1CCC(C(N)=O)CC1	33*	-2	-6	-1	0
COc1ccc(NC(=O)C2CC2(Cl)Cl)cc1S(=O)(=O)N1CCCCC1 (stereo unspecified)	nt	-8	nt	nt	nt
O=C(c1ccc2nc(-c3ccco3)c(-c3ccco3)nc2c1)N1CCN(c2ncccn2)CC1	38*	4	45	-5	15
CC(=O)c1ccc(NC(=O)C2Cc3ccccc3CN2C(=O)c2ccccc2)cc1 (stereo unspecified)	-2	-2	-6	0	2
Cc1ccc2[nH]c3c(c2c1)CN(C(=O)CN1CCCc2ccccc21)CC3	33*	-18	10	-1	-8
CCC(C)n1c(=N)c(C#N)cc2c(=O)n3cccc(C)c3nc21 (stereo unspecified)	5	1	-18	?	0
COc1ccc(C2C(C(C)=O)=C(C)N=c3s/c(=C\c4ccco4)c(=O)n32)c(OC)c1 (stereo unspecified)	-3	-3	-40	1	-4
SMILES	BCLXL inh	E coli Lon inh	EBV gp42 inh	MEX-5 binding	GLD-1 RNA inh
CCCOc1ccc(/C=c2\sc3nc(-c4ccco4)nn3c2=O)cc1OCC	3	-11	36	-67*	3
N#Cc1cc2cc3c(cc2nc1N1CCCCC1)OCCO3	8	-3	10	-2	-3
CCCC(c1nnnn1Cc1ccco1)N1CCC(C(N)=O)CC1 (stereo unspecified)	4	-9	-22	-2	-1
CC1=C(C#N)C(=O)N(C2CCS(=O)(=O)C2)C(=O)/C1=C\c1ccco1 (stereo unspecified)	49*	nt	124*	-99*	14
COC(=O)[C@@]1(Cc2ccc(OC)cc2)[C@H]2c3cc(C(=O)N4CCCC4)n(CCSCCO)c3C[C@H]2CN1C(=O)c1ccccc1	3	nt	0	nt	6
COc1ccc(NC(=O)COC(=O)CNS(=O)(=O)/C=C/c2ccccc2)cc1OC	-7	0	nt	nt	-5
COc1ccccc1N1C(=O)C2C(C(=O)c3ccccc3)=NN(c3ccccc3)C2C1=O (stereo unspecified)	3	-37	72*	-16	-6
CC(C)C[C@H]1COCCS(=O)(=O)N1Cc1ccc(Cl)c(Cl)c1	67*	-1	nt	0	1
CC(=O)N1CCc2c(sc(NC(=O)C3CCCCC3)c2C(N)=O)C1	13	6	nt	-27*	57*
COC(=O)[C@]1(Cc2ccccc2)N[C@H](CN(C)C(=O)c2ccc(F)cc2)[C@@H]2C(=O)N(C)C(=O)[C@@H]21	nt	-3	nt	nt	4
CC[C@]1(C(=O)OC)[C@H]2C(=O)N(C)C(=O)[C@H]2[C@H]2CN=C(SCc3ccc(C#N)cc3)N21	nt	-3	nt	nt	nt
CCCCOC(=O)Cn1c2ccc(OC)cc2c2nc3ccccc3nc21	12	-3	79*	-28*	4
Cc1onc(-c2c(F)cccc2Cl)c1C(=O)Nc1cc2cc([N+](=O)[O-])ccc2oc1=O	nt	-7	nt	nt	nt
CC1(C)Cc2c(C#N)c(N3CCN(C(=O)c4ccccc4Cl)CC3)nc(-c3ccco3)c2CS1	33*	-12	-19	4	13
Cc1ccc(CNC(=O)CN2c3cccc4cccc(c34)S2(=O)=O)cc1	42*	-4	nt	nt	22
N#CC1(C#N)CC(C=O)=C(N)C1(C#N)CC(=O)C12CC3CC(CC(C3)C1)C2 (stereo unspecified)	11	-19	142*	1	-9
CCN(CC)c1ccc2cc(-c3nc4ccccc4n3C)c(=O)oc2c1	27	-173	2	-10	-59
Cc1cnc(CNC(=O)CC2C(=O)NCCN2Cc2ccccc2C(F)(F)F)cn1 (stereo unspecified)	35*	14	nt	-15	27
O=c1c2sc3nc(N4CCOCC4)c4c(c3c2ncn1C(c1ccccc1)c1ccccc1)CCCC4	nt	-13	nt	nt	nt
COC(=O)c1ccc2c(=O)sc(N3CCC(C(N)=O)CC3)nc2c1	16	-3	85*	-2	10

Screens as filed in PubChem BioAssay.
